Results filed as inconclusive are left out. Unmarked numbers belong to inactive results. The source made the active and inactive calls. Calls come from the whole dose curve; as a rule, active = well fitted inhibition curve with a large enough effect; inconclusive = small, poorly fitted or top-dose-only effect; inactive = flat fitted curve, though single readings scatter.
% is set by controls: 0 for no effect and ±100 for the full control effect; potency is the fitted concentration of half-maximal effect.

The test in a line: CHOP2 Reporter Counterscreen Assay for Inhibitors of Ubiquitin-specific Protease USP2a.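 Note: activated enterokinase alone at 50 pM in a cell-free format rather than USP2a or CHOP2; nearly all actives have a fitted effect of over 55% in size.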 To be noted: purified enterokinase, fluorogenic substrate, 485/531 nm; series mostly up to 38.3 µM; activity change, negative = inhibition: at the top concentration. The method in brief: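 Fluorescence (485/531 nm) read 10 min after adding 25nM reporter substrate to 50 pM activated EK preincubated 30 min RT with compound; Tris pH 8.0/CaCl2/CHAPS buffer. Data normalized to buffer-alone inhibition; concentration-response curves fitted.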
In general terms: The purpose of a counterscreen is to sort out artefacts and off-target activity.
On to `Cc1cc(N2CCOCC2)nc(SCC(=O)c2ccc(Cl)cc2)n1`, for which the “activity change, negative = inhibition” value is 4.72%. Still for that read-out and setting: under `CCOc1ccccc1C(=O)NC1CC2CCCC(C1)N2C1CC1` (stereo not drawn) stands 0.436%. Turning to `COC(=O)c1[nH]c2ccc(C)cc2c1NC(=O)CN1CCCc2ccccc21`, the Potency is 10 µM (active). On to `CCC(CO)Nc1nc(CN2CCCCC2)nc2scc(-c3ccccc3)c12` (stereo not drawn), for which the “activity change, negative = inhibition” value was 0.692%. The same measure, in the same setting: the figure for `O/N=C/c1ccccc1OCc1ccccc1F` is 0.904%; for `Cc1ccc2oc(=O)c3cnn(CC(=O)NCCCOC(C)C)c3c2c1` it is -0.662%. For the compound `COc1ccccc1-n1c(SCC(=O)Nc2ccc(C)cc2)nc(O)cc1=O`, the “activity change, negative = inhibition” value is -9.74%.

Consider `CSc1ncccc1C(=O)OCC(=O)N1CCOCC1`, for which the “activity change, negative = inhibition” value was 14.9%.
